Screening data as filed in PubChem.
Cav3 T inh – human Cav3.2 channel inhibition, primary screen | O95180 | Cav3.2-expressing cells, Fluo-4 calcium fluorescence FDSS; active compounds read low | B-score at 10 µM | 100,000 tested, 4% active;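 active = single-dose well whose peak fluorescence ratio is a statistical outlier from its plate by either plate-standardised score or position-corrected B-score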
CYP2C9 activ – activators of human CYP2C9; P11712; recombinant CYP2C9, luciferin-H conversion, luminescence; active compounds read high; factor 1 = untreated enzyme, 0 = blocked; activation factor at 5 µM; 96,000 tested, 1.4% active;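 active = activation factor of 2 or more for CYP2C9 at a 5 µM dose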
CYP2C19 inhib – inhibitors of human CYP2C19 | inhibition, % at 5 µM | P33261 | 96,000 tested, 21% active | CYP2C19 Supersomes, luciferin-H EGE luminescence, 30 min;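 active = CYP2C19 inhibition above a set limit at 5 µM in the primary screen, cut at about 50% in these data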
CYP2C19 act – activators of human cytochrome P450 2C19 | P33261 | recombinant CYP2C19, luciferin-H EGE luminescence; active compounds read high; 0 = fully inhibited enzyme, 1 = untreated enzyme | activation factor at 5 µM | 96,000 tested, under 10 active | AID 1025;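 active = activation factor of at least 2 at 5 µM in the primary screen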
CYP2C9 inhib – inhibitors of human CYP2C9; CYP2C9 Supersomes, luciferin-H conversion, luminescence; 96,000 tested, 20% active; inhibition, % at 5 µM; P11712;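 active = blocking of liver enzyme CYP2C9 beyond about 50% at 5 µM, limit read from the data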
Each line names hits and unclear results; the compound was inactive in the other large screens. An excerpt weighted towards active compounds, which were near 27% of everything screened.

N=C1C=CC=C2C1=NC1(CCCCC1)N2O	none
CCCNS(=O)(=O)c1ccc(CCC(=O)Nc2cc(Cl)ccc2Oc2ccccc2)cc1	Cav3 T inh -7 (no result: CYP2C9 activ, CYP2C19 inhib, CYP2C19 act, CYP2C9 inhib)
O=C(NCC1COc2ccccc2O1)c1ccc(Cl)cc1 (centres undefined)	CYP2C19 inhib 74.1
CCOC(=O)/C(C#N)=c1/s/c(=C2\C=Cc3ccccc3N2CC)c(=O)n1CC	CYP2C19 inhib 58 (no result: Cav3 T inh)
O=C(Nc1ccc2c(c1)OCCO2)c1cc2sccc2n1Cc1ccc(F)cc1	CYP2C19 inhib 59.8, CYP2C9 inhib 77.6
CS(=O)(=O)Nc1ccc(C(=O)NCCSCc2ccco2)cc1	none
COc1cc(O)c(C(CCN2CCN(c3ccccc3)CC2)c2cc(OC)c(OC)c(OC)c2)c(OC)c1 (centres undefined)	none (no result: CYP2C9 activ, CYP2C19 inhib, CYP2C19 act, CYP2C9 inhib)
O=C1COc2ccc(C(=O)CSc3nnc(Cc4cccs4)n3-c3ccc(Cl)cc3)cc2N1	Cav3 T inh -3.89
O=C(NC1CC2CCC1C2)C1CCN(S(=O)(=O)c2ccc(-c3nn[nH]n3)cc2)CC1 (centres undefined)	CYP2C9 inhib 86.6
CN(C)c1nc(N)nc(CSc2ncc(Cl)cc2Cl)n1	CYP2C19 inhib 64.3
O=C(c1cc2ccccc2oc1=O)N(Cc1ccco1)CC1CCCO1 (centres undefined)	CYP2C9 inhib 54.7
Cc1cccc(N2C(=O)CS/C2=N\NC(=O)c2ccc(Cl)cc2)c1C	none (no result: CYP2C9 activ, CYP2C19 inhib, CYP2C19 act, CYP2C9 inhib)
COc1ccc(NC(=O)CC2C(=O)N(c3cccc(OC)c3)C(=O)N2C2CCCCC2)cc1 (centres undefined)	none
Cc1cccc(NCc2cc(Cl)ccc2O)n1	none (no result: CYP2C9 activ, CYP2C19 inhib, CYP2C19 act, CYP2C9 inhib)
Cc1nn(-c2ccccc2)c(C)c1/C=N/NC(=O)c1cc(C2CC2)[nH]n1	CYP2C19 inhib 60, CYP2C9 inhib 58
Cc1nc2cc(N3CCOCC3)c(NC(=O)C3CC3)cc2c(=O)n1Cc1ccccc1	none (no result: Cav3 T inh)
CNS(=O)(=O)c1cc(C(=O)NCc2ccco2)ccc1Cl	none
COCCn1nnnc1C(c1ccccn1)N1CCN(c2cccc(C)c2C)CC1 (centres undefined)	none (no result: CYP2C9 activ, CYP2C19 inhib, CYP2C19 act, CYP2C9 inhib)
COc1ccc(C)cc1S(=O)(=O)N1CCN(S(=O)(=O)c2cc(C)ccc2OC)CC1	CYP2C19 inhib 75, CYP2C9 inhib 87
Clc1ccc(-c2nc3cnccn3c2NC2CCCC2)cc1	Cav3 T inh -5, CYP2C19 inhib 76, CYP2C9 inhib 89
COc1cccc(N(C(=O)CNC(=O)c2ccco2)C(C(=O)NC2CCCCC2)c2ccncc2)c1 (centres undefined)	CYP2C19 inhib 57, CYP2C9 inhib 76
CCCCNc1nnc(SCC(=O)N2CCN(S(=O)(=O)c3ccc4ccccc4c3)CC2)s1	CYP2C19 inhib 79, CYP2C9 inhib 87
COc1ccc2[nH]c(=O)c(NC(N)=S)nc2c1	none
COCCN(CCOC)C(=O)c1cc2sc3ccccc3c2s1	CYP2C9 activ 2.8
N#Cc1c2n(c3c(=O)n(Cc4ccc(Cl)cc4)cnc13)CCCCC2	CYP2C19 inhib 99, CYP2C9 inhib 100 (no result: Cav3 T inh)
NC(=S)NNc1cc(Cl)cc(Cl)c1	none
COc1ccc(F)cc1S(=O)(=O)N1CCC(C(N)=O)CC1	CYP2C9 activ 2.4
CCC(COC(=O)Nc1cccc(C)c1C)NC(=O)OCC(C)C (centres undefined)	CYP2C19 inhib 96
O=C(CSc1nc2ccccc2[nH]1)N1CCN(S(=O)(=O)c2ccc(Cl)cc2)CC1	none
COC(=O)c1cc(OC)c(OC)cc1NC(=S)N1CCCC(CO)C1 (centres undefined)	none
CC(C)NC(=S)N/N=C/c1cccs1	CYP2C19 inhib 81.7
COc1cc(NC(=O)CSc2nc(C)cs2)cc(OC)c1	CYP2C19 inhib 95.8, CYP2C9 inhib 52.5
O=C(CSc1nc2ccccc2o1)NC(=O)NCc1ccccc1	Cav3 T inh -6.5
Cc1cc(=O)oc2c3c4c(cc12)OCCN4CCC3	none (no result: CYP2C9 activ, CYP2C19 inhib, CYP2C19 act, CYP2C9 inhib)
CCOC(=O)CS(=O)(=O)c1nc(-c2ccccc2)cc(C(F)(F)F)n1	CYP2C9 inhib 59.4
Cc1ccc(C(c2nnnn2C(C)(C)C)N(Cc2ccco2)Cc2cccs2)cc1 (centres undefined)	Cav3 T inh -5.14, CYP2C9 inhib 75.9
COC(=O)c1ccc(OCC(O)Cn2nnc3ccccc32)cc1 (centres undefined)	CYP2C19 inhib 81, CYP2C9 inhib 82
Cc1cccc(-n2c(CCN3C(=O)c4ccccc4C3=O)nc3ccccc3c2=O)n1	none
Cc1ccc(NC(=O)N/C=C/c2ccco2)cc1C	none
CCC(CC)NC(=O)Cc1ccccc1OC	CYP2C19 inhib 77.9
COc1ccc(CNC(=O)C2CCCN2S(=O)(=O)c2ccc(C)cc2)cc1 (centres undefined)	CYP2C19 inhib 79.7
Cn1cc(CNC(=O)C23CC4CC(CC(C4)C2)C3)cn1	none (no result: CYP2C9 activ, CYP2C19 inhib, CYP2C19 act, CYP2C9 inhib)
Nn1cc(-c2ccccc2)nc1SCC(=O)N1CCN(S(=O)(=O)c2ccc3ccccc3c2)CC1	none
C=CCn1c(SCc2ccc(OC)cc2)nnc1-c1cccnc1	CYP2C19 inhib 77
COc1ccccc1CCNC(=O)C1CCCO1 (centres undefined)	none
CCOC(=O)c1oc2ccccc2c1NC(=O)c1cc(OC)cc(OC)c1	none
CC(=O)Nc1nc(C2COc3ccccc3O2)cs1 (centres undefined)	none
Cc1ccccc1-n1c(C)nnc1SCC(=O)N1CC(=O)Nc2ccccc21	CYP2C19 inhib 70.2
CCCCn1c(SCC(=O)N2CCCC2)nnc1-c1ccccc1	CYP2C19 inhib 51.9
N#CCCN(Cc1cccnc1)S(=O)(=O)c1ccc(S(=O)(=O)NC2CCCCC2)cc1	CYP2C19 inhib 59
COc1ccc(N(CC(=O)Nc2ccc3c(c2)OCCO3)S(=O)(=O)c2c(C)nn(C)c2C)cc1	CYP2C19 inhib 55, CYP2C9 inhib 74 (no result: Cav3 T inh)
Nc1c(C(=O)NC2CCCC2)sc2nc(-c3cccs3)ccc12	CYP2C19 inhib 72
CC(=O)N(C)c1ccc(NC(=S)Nc2ccccc2)cc1	none
O=C(Cn1c(=O)n(CCCC(=O)NC2CCCC2)c(=O)c2ccccc21)NCCC1=CCCCC1	CYP2C9 inhib 68 (no result: Cav3 T inh)
O=S(=O)(c1ccc(N2CCN(S(=O)(=O)c3ccc4c(c3)OCCO4)CC2)nc1)N1CCCC1	none (no result: CYP2C9 activ, CYP2C19 inhib, CYP2C19 act, CYP2C9 inhib)
COC1(c2ccccc2)NC(=S)NN=C1c1ccccc1 (centres undefined)	CYP2C9 inhib 81.7
CCN(CC)S(=O)(=O)c1cccc(NC(=O)COC(=O)CCc2nc3ccccc3s2)c1	CYP2C9 activ 2.3
O=C(c1ccc(Br)cc1)c1cc([N+](=O)[O-])ccc1N1CCCCC1	Cav3 T inh -3.6, CYP2C19 inhib 65, CYP2C9 inhib 61
CCOC(=O)c1cc(-c2cc3ccccc3o2)n[nH]1	none
Cc1cc(N2CCN(c3ccccc3)CC2)nc(-c2ccccc2O)n1	none
CCCSc1nc(C)c(CC(=O)O)c(=O)[nH]1	none
COc1ccccc1OCC(=O)N/N=C1/SCC(=O)N1Cc1ccccc1	none
